# Reference: ChEMBL document CHEMBL3988442, “University of Dundee, Small-Polar-MMV Screening Library” (2021)
# For some of these results: Potency and affinity values are given separately.
# Key:
# Set-up in all cases: scale not given: direction of the effect not stated beside the values
# [1] = molecular target: Protein translocase subunit SecA (Escherichia coli (strain K12)) (UniProt P10408); test: Assay to Identify E. coli SecA ATPase Inhibitors; assay type: functional; conditions: 30 µM
# [2] = molecular target: T1, Ubiquitin-activating enzyme e1, putative (Leishmania donovani (strain BPK282A1)) (UniProt E9BSI1); test: Leishmania donovani Ubiquitin Activating Enzyme (LdE1); assay type: functional; conditions: 30 µM
# T1 sequence (whole entry): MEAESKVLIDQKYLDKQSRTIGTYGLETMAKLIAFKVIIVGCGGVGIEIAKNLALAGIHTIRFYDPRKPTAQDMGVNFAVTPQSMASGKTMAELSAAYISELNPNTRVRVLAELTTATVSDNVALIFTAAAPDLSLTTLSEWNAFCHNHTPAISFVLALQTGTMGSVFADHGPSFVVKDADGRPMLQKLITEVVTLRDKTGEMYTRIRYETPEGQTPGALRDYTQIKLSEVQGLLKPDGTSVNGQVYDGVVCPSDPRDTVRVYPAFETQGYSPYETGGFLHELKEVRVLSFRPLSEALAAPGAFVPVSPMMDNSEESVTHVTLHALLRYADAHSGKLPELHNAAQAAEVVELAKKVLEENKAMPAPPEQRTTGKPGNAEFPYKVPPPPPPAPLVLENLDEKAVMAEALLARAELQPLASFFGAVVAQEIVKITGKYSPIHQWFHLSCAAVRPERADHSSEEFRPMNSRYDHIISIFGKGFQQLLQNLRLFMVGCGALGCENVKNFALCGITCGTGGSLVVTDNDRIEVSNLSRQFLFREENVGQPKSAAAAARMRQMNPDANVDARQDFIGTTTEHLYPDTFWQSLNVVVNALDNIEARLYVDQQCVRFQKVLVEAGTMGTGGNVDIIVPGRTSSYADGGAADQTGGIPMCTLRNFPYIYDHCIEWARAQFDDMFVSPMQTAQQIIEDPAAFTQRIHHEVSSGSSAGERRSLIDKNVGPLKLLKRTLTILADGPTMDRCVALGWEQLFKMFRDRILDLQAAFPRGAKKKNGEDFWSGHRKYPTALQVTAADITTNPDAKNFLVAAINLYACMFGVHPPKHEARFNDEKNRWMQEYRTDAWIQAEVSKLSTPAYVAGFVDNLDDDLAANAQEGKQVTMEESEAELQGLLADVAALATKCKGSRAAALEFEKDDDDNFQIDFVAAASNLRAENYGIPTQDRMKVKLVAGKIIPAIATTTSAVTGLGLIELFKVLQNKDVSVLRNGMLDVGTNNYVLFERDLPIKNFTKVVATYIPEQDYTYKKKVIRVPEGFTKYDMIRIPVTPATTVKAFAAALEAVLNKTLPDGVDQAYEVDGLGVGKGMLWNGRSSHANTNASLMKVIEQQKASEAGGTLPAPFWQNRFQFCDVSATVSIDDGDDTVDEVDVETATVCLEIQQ
# [3] = molecular target: AMP-activated protein kinase, AMPK (Homo sapiens) (UniProt P54646+O43741+P54619+Q9UGJ0+Q9Y478+Q13131+Q9UGI9); test: AMP-dependent Kinase enzyme assay. An in vitro enzyme assay that detects ADP turnover that is directly proportional to AMPK activity. This uses naive AMPK that is activated during the assay with MK-8722; assay type: functional; conditions: 30 µM
# [4] = molecular target: Sialic acid-binding Ig-like lectin 9 (Homo sapiens) (UniProt Q9Y336); test: Hs-Siglec9 ALPHAscreen SOP 20170721; conditions: 10 µM
# Trypanosoma cruzi = test: Trypanosoma cruzi phosphomannomutase and mannose-1-phosphate guanylyltransferase assay; assay type: functional; conditions: 10 µM
# [5] = molecular target: T2, Arginase-2, mitochondrial (Homo sapiens) (UniProt P78540); test: in vitro enzyme assay to detect the production of urea directly proportional to the activity of Arginase II; assay type: functional; conditions: 33.3 µM; further: in the data most compounds retested in dose-response had high values
# T2 sequence (whole entry): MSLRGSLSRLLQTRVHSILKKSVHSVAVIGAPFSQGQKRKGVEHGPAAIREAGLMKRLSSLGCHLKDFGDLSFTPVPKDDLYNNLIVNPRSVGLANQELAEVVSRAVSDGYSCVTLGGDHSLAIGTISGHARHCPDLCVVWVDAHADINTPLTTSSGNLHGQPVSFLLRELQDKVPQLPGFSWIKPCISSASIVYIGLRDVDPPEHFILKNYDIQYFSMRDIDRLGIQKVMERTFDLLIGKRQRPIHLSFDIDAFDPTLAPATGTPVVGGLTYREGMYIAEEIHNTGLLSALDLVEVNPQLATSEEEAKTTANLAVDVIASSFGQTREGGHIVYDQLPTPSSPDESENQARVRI
# [6] = molecular target: T3, Proteasome subunit beta (Trypanosoma cruzi) (UniProt O96673); test: Trypanosoma cruzi proteasome chymotrypsin-like activity (TcProtChymo) assay.; further: in the data most compounds retested in dose-response had high values; assay type: functional; conditions: 9.37 µM
# T3 sequence (whole entry): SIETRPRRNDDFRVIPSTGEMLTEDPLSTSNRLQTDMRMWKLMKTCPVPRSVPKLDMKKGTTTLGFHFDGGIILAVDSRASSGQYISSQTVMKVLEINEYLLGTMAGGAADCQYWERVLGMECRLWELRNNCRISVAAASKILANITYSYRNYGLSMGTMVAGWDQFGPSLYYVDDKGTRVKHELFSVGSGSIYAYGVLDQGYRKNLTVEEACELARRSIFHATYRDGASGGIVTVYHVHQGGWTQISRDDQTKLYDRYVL
# Homo sapiens = species: Homo sapiens; test: To identify inhibition of the IFN signalling (Jak-Stat) pathway via expression of an eGFP reporter gene under the control of an IFN-stimulated response element (ISRE) containing MxA promoter.; assay type: functional; conditions: 30 µM
# [7] = molecular target: T4, Tyrosyl-tRNA synthetase, putative (Trypanosoma cruzi (strain CL Brener)) (UniProt Q4DSP6); test: Trypanosoma cruzi tyrosyl tRNA synthetase (TcYRS) _High Tyrosine SOP; assay type: functional; conditions: 30 µM; further: in the data most compounds retested in dose-response had high values
# T4 sequence (whole entry): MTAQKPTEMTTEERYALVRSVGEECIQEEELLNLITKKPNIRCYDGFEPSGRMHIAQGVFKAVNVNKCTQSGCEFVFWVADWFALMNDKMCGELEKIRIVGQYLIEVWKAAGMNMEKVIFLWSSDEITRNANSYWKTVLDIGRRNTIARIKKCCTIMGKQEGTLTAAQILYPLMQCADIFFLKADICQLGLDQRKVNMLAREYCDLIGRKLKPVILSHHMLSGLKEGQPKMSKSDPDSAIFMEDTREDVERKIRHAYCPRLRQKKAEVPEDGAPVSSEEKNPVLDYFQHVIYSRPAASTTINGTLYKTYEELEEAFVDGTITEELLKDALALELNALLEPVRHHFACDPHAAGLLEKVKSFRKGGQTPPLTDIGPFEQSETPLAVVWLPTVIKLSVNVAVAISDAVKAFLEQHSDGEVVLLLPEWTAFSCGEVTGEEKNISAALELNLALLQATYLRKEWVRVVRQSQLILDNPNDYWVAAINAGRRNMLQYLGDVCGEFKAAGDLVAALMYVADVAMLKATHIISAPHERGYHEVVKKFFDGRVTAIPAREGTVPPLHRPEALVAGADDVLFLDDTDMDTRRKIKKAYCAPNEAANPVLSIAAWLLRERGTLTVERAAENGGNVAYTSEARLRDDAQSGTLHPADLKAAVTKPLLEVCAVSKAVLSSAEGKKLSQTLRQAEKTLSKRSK
# [8] = molecular target: T4, Tyrosyl-tRNA synthetase, putative (Trypanosoma cruzi (strain CL Brener)); test: Trypanosoma cruzi tyrosyl tRNA synthetase (TcYRS) SOP; assay type: functional; conditions: 30 µM
# [9] = molecular target: Chromo domain-containing protein 1 (Saccharomyces cerevisiae (strain ATCC 204508 / S288c) (Baker's yeast)) (UniProt P32657); test: ScCHD-1 Enzyme Inhibition Assay; assay type: functional; conditions: 30 µM; further: in the data most compounds retested in dose-response had high values
# Chromo domain-containing protein 1 (Saccharomyces cerevisiae (strain ATCC 204508 / S288c) (Baker's yeast)), sequence (P32657 whole entry, the tested form may be a part): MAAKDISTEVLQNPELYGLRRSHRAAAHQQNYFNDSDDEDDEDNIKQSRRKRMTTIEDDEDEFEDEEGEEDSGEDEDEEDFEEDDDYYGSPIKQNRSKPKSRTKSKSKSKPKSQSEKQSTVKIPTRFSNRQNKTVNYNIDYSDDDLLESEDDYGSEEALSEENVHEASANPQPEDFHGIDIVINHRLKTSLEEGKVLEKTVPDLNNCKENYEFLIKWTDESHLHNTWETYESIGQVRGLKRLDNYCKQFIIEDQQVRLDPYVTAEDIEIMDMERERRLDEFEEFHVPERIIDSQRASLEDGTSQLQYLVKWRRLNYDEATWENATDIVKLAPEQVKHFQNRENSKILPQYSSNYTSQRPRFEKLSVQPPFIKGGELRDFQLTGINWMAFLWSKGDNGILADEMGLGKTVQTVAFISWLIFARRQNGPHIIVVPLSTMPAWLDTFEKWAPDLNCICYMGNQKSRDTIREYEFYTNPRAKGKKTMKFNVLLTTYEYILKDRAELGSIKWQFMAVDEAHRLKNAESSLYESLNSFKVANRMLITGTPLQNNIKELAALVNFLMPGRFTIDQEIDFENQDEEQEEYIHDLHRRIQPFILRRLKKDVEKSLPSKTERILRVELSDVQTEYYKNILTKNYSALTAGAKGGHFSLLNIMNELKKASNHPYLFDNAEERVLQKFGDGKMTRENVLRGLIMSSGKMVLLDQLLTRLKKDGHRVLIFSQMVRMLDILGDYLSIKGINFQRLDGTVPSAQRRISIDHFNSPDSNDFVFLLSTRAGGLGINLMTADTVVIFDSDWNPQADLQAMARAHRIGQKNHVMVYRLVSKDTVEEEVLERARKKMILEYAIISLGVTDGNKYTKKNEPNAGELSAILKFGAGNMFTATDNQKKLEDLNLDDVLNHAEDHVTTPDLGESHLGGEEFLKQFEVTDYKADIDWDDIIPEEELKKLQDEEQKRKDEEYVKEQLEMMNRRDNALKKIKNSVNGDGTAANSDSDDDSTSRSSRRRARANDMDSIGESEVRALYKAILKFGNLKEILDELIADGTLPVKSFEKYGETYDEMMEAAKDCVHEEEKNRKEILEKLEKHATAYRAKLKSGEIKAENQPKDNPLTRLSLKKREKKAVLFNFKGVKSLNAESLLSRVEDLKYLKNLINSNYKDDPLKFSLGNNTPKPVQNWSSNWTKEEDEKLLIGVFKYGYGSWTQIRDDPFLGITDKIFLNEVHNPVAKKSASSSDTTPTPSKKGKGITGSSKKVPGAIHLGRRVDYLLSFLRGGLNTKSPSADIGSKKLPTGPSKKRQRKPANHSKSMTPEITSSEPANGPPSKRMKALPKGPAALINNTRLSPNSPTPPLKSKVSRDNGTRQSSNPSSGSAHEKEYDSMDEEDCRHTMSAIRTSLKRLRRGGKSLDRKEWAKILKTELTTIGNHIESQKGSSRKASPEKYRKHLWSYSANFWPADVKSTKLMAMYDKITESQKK
# Sialic acid-binding Ig-like lectin 9 (Homo sapiens), sequence (Q9Y336 whole entry): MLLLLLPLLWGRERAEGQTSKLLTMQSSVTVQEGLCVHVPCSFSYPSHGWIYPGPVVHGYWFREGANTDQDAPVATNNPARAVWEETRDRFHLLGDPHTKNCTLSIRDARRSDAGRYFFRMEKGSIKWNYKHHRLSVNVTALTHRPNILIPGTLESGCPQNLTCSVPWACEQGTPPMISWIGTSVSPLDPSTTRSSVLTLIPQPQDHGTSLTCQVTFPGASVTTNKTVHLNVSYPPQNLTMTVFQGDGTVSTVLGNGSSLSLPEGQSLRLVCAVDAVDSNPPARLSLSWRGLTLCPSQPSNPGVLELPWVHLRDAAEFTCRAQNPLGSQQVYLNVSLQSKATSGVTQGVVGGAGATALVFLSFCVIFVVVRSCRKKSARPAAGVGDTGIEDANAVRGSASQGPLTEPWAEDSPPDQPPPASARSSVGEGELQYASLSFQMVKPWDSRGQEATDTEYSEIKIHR
# Protein translocase subunit SecA (Escherichia coli (strain K12)), sequence (P10408 whole entry): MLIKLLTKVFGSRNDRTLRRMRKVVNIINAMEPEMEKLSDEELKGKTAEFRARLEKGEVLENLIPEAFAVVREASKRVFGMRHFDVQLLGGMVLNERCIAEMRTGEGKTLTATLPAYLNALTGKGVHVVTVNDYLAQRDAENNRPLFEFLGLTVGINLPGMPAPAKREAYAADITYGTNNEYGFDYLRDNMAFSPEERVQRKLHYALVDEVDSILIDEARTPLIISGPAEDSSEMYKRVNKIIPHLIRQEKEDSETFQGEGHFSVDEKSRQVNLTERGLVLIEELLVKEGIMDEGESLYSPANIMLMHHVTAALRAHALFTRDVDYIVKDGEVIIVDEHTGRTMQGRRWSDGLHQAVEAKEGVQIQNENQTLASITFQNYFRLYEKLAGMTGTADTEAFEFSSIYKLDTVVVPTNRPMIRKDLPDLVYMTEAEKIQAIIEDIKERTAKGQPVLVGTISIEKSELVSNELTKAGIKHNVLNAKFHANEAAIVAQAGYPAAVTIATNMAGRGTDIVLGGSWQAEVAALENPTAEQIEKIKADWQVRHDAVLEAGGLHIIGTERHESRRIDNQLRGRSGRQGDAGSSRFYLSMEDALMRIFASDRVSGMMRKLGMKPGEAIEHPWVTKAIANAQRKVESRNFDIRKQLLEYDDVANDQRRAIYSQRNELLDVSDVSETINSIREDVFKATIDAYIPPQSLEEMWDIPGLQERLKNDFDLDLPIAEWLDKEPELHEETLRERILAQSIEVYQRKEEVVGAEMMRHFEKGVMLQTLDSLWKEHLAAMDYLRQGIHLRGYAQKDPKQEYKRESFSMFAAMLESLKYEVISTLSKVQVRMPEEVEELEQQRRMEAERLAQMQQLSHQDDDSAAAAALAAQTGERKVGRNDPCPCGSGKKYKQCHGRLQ
SMILES,Percent Effect [1],Percent Effect [2],Percent Effect [3],Percent Effect [4],Percent Effect (Trypanosoma cruzi),Percent Effect [5],Percent Effect [6],Percent Effect (Homo sapiens),Percent Effect [7],Percent Effect [8],Percent Effect [9]
COCc1noc(C2(c3ccc(F)cc3)CCOCC2)n1,3.24%,8.11%,7.86%,11.7%,-7.72%,-3.81%,11.4%,40.2%,0.529%,-2.44%,-5.88%
Cc1ccc(NC(=O)Cn2cc(I)cn2)cc1,-4.63%,-4.17%,-12.3%,3.22%,-2.82%,-1.32%,6.32%,28.2%,-4.21%,-7.69%,3.77%
CCn1ncc(CN2CCc3c(nc(-c4cccnc4)[nH]c3=O)C2)c1C,-4.9%,5.33%,9.46%,2.36%,7.87%,0.699%,10.3%,2.75%,5.32%,11.5%,-4.43%
CC(C)(C)c1nnc(CN2CCCC(c3cc(C(N)=O)[nH]n3)C2)o1 (stereo not given),-6.11%,10.8%,-2.58%,-2.88%,-7.08%,-10%,3.78%,9%,-2.46%,-1.24%,-5.5%
Cc1cc(C(=O)NC2CCCN(c3ccccc3)C2=O)on1 (stereo not given),-6.07%,5.33%,-2.45%,-2.4%,-0.0974%,-1.56%,8.37%,5.07%,1.64%,13.6%,-2.89%
CC(C)Oc1cc(N2CCC(N3CCC(O)CC3)CC2)nc(N)n1,0.0362%,8.11%,-10%,8.23%,4.63%,-0.476%,11%,12.1%,8.99%,17.1%,-4.42%
COc1ccccc1C(=O)N1CCCC1Cn1cc(C)cn1 (stereo not given),-3.53%,18.9%,-13.2%,-6.09%,-4.25%,-2.81%,4.68%,-3.42%,11.3%,18.5%,-4.38%
COc1c(C)cnc(CN2CCOC(Cn3nc(C)nc3C)C2)c1C (stereo not given),-3.44%,7.59%,-1.91%,11%,1.6%,4.94%,-8.11%,-11.7%,2.46%,-8.86%,0.784%
CCn1ccc(C(=O)NCCCN2CCOCC2)n1,-1.56%,5.2%,-2.13%,4.7%,-0.492%,-2.76%,22%,4.11%,7.53%,13.6%,0.597%
CN(C)CCN1CCO[C@H]2CN(Cc3cnn(C)c3)C[C@H]21,-3.56%,0%,-1.78%,7.45%,-4.2%,2.73%,2.83%,-0.175%,5.38%,11.1%,-3.54%
CCc1nc(CCNC(=O)Nc2cc(C(N)=O)sc2C)cs1,-6.09%,0%,-8.97%,-2.52%,-4.19%,-1.56%,3.14%,19.9%,-0.546%,-3.7%,4.38%
CCn1cc(NC(=O)NC2CCCc3c2cnn3CCO)cn1 (stereo not given),-1.35%,5.33%,-2.07%,4.11%,-1.07%,1.56%,9.77%,4.28%,4.92%,11.1%,-14.2%
COc1c(C(=O)NCc2cccnc2)nnn1Cc1ccc(C)cc1,-1.69%,1.33%,1.61%,3.68%,-4.13%,1.23%,4.25%,5.48%,1.06%,2.56%,0.167%
N#Cc1cccc(NC(=O)N[C@H](CO)c2ccccc2)c1,-2.38%,5.41%,5.16%,5.37%,-1.35%,3.33%,11.6%,5.19%,1.59%,12.2%,-2.38%
CC(=O)N(Cc1noc(C)n1)C1CCN(Cc2ccon2)C1 (stereo not given),-2.71%,21.5%,-1.98%,-4.08%,1.13%,-3.66%,22.3%,10.2%,3.12%,15.2%,52.1%
Cc1cc(C)n(C2CCCN(C(=O)c3cccc4[nH]ncc34)C2)n1 (stereo not given),-5.51%,-13.5%,6.86%,-7.42%,-4.49%,-1.67%,7.69%,-0.356%,6.93%,3.66%,2.88%
Cc1cc(NC(=O)CCc2ccsc2)n(C)n1,-8.05%,4.17%,-4.38%,-1.11%,-3.98%,3.97%,17.7%,-3.97%,1.05%,7.69%,-4.62%
Clc1ccccc1C1(c2ccnc(CC3CC3)n2)CCNCC1,-2.96%,-7.79%,-1.73%,13.8%,6.59%,-80%,13.1%,-7.99%,8.6%,16.1%,-0.745%
CCc1ccc(OCC(O)CN2CCN(S(C)(=O)=O)CC2)cc1 (stereo not given),-7.02%,7.79%,3.94%,-12.9%,-6.56%,-3.58%,3.96%,16%,0.952%,2.35%,-21.6%
c1ccc2sc(CN3CCOC(Cn4cccn4)C3)nc2c1 (stereo not given),-6.08%,5.41%,-3.49%,1.12%,-4.06%,-2%,0%,24.4%,-0.493%,-8.64%,-0.731%
